13 compounds from PubChem BioAssay (EPA / NIEHS) can be followed below.

The term AC50 denotes the concentration at which the activity in the assay is half-maximal.

Inconclusive results are not listed. The source made the active and inactive calls. The calls were made as follows: active = hit-call score of the fitted dose curve at least 0.9, where 1 is the maximum; inconclusive = response in the unintended direction; inactive = score below 0.9.

Chain of Bile acid receptor (Homo sapiens) (Q96RI1 whole entry, looked up, the tested form may be a part): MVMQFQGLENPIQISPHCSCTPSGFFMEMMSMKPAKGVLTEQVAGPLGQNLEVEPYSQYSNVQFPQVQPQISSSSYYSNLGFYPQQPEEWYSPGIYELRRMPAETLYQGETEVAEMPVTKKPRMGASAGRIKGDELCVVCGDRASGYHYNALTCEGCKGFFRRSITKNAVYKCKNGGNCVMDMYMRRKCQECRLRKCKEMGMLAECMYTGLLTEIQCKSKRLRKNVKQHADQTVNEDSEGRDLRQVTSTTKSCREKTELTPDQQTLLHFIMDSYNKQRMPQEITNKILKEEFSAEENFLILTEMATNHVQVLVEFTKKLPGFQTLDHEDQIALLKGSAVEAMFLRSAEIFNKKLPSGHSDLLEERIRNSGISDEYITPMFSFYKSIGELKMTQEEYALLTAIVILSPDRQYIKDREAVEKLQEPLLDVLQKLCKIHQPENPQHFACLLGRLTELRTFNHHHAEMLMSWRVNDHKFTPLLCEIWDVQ

The target in the assay is Bile acid receptor (Homo sapiens) (UniProt Q96RI1). Kind of assay: OT_FXR_FXRSRC1_1440: Odyssey Thera (OT) 24-hour HEK293T Protein-Complementation Assay for Farnesoid X receptor/SRC-1 Co-activator (AID 2283384). How it is done:
OT_FXR_FXRSRC1_1440 is a cell-based assay that uses HEK293T, a human kidney cell line, with measurements taken at 24 hours after chemical dosing in a 384-well plate.OT_FXR_FXRSRC1_1440 is one of one assay component(s) measured or calculated from the OT_FXR_FXRSRC1_1440 assay. It is designed to make measurements of protein fragment complementation, a form of binding reporter, as detected with fluorescence intensity signals by Protein-fragment Complementation technology.Data from the assay component OT_FXR_FXRSRC1_1440 was analyzed into 1 assay endpoint. This assay endpoint, OT_FXR_FXRSRC1_1440, was analyzed in the positive analysis fitting direction relative to DMSO as the negative control and baseline of activity. Using a type of binding reporter, measures of receptor for gain-of-signal activity can be used to understand the binding at the pathway-level as they relate to the gene NR1H4. Furthermore, this assay endpoint can be referred to as a primary readout, because the performed assay has only produced 1 assay endpoint. To generalize the intended target to other relatable targets, this assay endpoint is annotated to the nuclear receptor intended target family, where the subfamily is non-steroidal.
Protein-fragment complementation assay, or PCA, is a method for the identification and quantification of protein-protein interactions. In the PCA, the proteins of interest ("bait" and "prey") are each covalently linked to fragments of a third protein (e.g. DHFR, which acts as a "reporter"). Interaction between the bait and the prey proteins brings the fragments of the reporter protein in close proximity to allow them to form a functional reporter protein whose activity can be measured.
Turning to `CC(O)CN(CC(C)O)CC(C)O` (stereo not drawn), the compound was called inactive.
Still for that read-out and setting: for `Cc1cc(C)c(C2=C(OC(=O)CC(C)(C)C)C3(CCCC3)OC2=O)c(C)c1` the value was “inactive”.
Same read-out and setting: for `Cc1ccc(C)c2ccccc12` the value was “inactive”; for `COc1cc(OC)nc(Oc2cccc(Oc3nc(OC)cc(OC)n3)c2C(=O)O)n1`, “inactive”.
On to `O=C1Nc2ccc(Cl)cc2C(c2ccccc2)=NC1O` (stereo not drawn), for which the call was inactive.
With `CNC(=N[N+](=O)[O-])NCC1CCOC1` (stereo not drawn), the compound was called inactive.
On to `CCOP(=O)(OCC)Oc1ccc([N+](=O)[O-])cc1`, for which the compound was called inactive.
On to `O=C(NC(=O)c1c(F)cccc1F)Nc1ccc(Oc2ccc(C(F)(F)F)cc2Cl)cc1F`, for which the AC50 is 40.8 µM (active).
Take `CC(C)(O)C#N`: the call was inactive.
Regarding `O=C(NCNC(=O)NC1C(=O)NC(=O)N1CO)NC1C(=O)NC(=O)N1CO` (stereo not drawn), the compound was called inactive.
On to `O=P(O)(Oc1ccccc1)Oc1ccccc1`, for which the result was inactive.
Take `N#CCCCCC#N`: the compound was classed as inactive.
Turning to `Nc1cc(Cl)cc(Cl)c1`, the call was inactive.
